Source: PubChem
Most compounds without a hit are left out; they make up all but 0.41% or so of the library.
aGlu spleen mod: lysosomal alpha-glucosidase (human) modulation; P10253; AID 2112; 240,000 compounds, 0.006% hits; human spleen homogenate, 4-MU-alpha-glucoside fluorescence; Potency, µM (highest dose often 79.9 µM), for inactives: at the top dose activity change, negative = inhibition, actives largely listed as inhibitors;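 further: potency means the concentration at half of the fitted maximal effect; 0% = enzyme with vehicle and -100% = no enzyme basal signal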
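Human spleen homogenate (1 ug) with 4-methylumbelliferyl-alpha-D-glucopyranoside (1 mM final) in 50 mM citrate/phosphate pH 5.0, 0.01% Tween-20; 40 min at 37 C. Stopped at pH 10; 4-MU fluorescence Ex 365/Em 440 nm; AC50 by Hill fit.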
GAA glycogen mod: inhibitors or activators of human alpha-glucosidase glycogen cleavage; P10253; recombinant GAA, glycogen substrate, Amplex Red glucose oxidase fluorescence; Potency, µM (series often up to 76.4 µM), without a hit: top-dose activity change, negative = inhibition, hits mostly inhibitors; 300,000 compounds, 0.38% hits; AID 2100;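 further: potency means the concentration at half of the fitted maximal effect; 0% = full enzyme reaction and -100% = no-enzyme basal signal; the screen sought inhibitors and activators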
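Recombinant human enzyme (4 nM); glycogen substrate; 37 C, 40 min, pH 5.0. Readout: coupled glucose oxidase/Amplex Red fluorescence.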
aGal spleen mod: inhibitors or activators of human alpha-galactosidase in spleen homogenate; P06280; human spleen homogenate, 4MU-alpha-Gal fluorescence, 40 min; Potency, µM (series often up to 80 µM), without a hit: top-dose activity change, negative = inhibition, most hits filed as inhibitors; 240,000 compounds, 0.008% hits;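 further: potency means the concentration at half of the fitted maximal effect; 0% = enzyme with vehicle and -100% = no enzyme basal signal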
Target sequence (P06280 32-429 limits assumed): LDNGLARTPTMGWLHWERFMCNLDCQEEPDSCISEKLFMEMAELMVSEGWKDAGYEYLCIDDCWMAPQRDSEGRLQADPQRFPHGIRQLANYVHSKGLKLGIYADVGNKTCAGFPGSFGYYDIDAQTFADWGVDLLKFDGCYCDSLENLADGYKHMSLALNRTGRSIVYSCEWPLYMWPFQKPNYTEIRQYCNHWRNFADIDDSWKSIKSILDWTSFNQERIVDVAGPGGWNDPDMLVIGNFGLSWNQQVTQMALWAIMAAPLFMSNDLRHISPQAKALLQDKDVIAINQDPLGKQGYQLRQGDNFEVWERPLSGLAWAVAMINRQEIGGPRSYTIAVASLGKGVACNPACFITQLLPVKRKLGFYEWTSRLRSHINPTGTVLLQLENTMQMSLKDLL
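Human spleen homogenate (1 ug) was the enzyme source, with 4-methylumbelliferyl-alpha-D-galactopyranoside (1 mM final) in pH 5.0 citrate buffer with 0.01% Tween-20. Compounds were titrated; after 40 min at 37C, NaOH/glycine stop, 4-MU fluorescence read; AC50 from Hill fits.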
GLA inh pH 4.5: blocks human alpha-galactosidase A at pH 4.5 | P06280 | purified enzyme, 4-MU-alpha-Gal fluorescence, pH 4.5 | activity change, negative = inhibition, % at 105 µM | 230,000 tested, under 10 active;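 further: 0% = full activity with enzyme and -100% = basal without enzyme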
GAA inh: inhibitors of human lysosomal alpha-glucosidase. P10253. purified human GAA, 4-MU-alpha-glucoside fluorescence. Potency, µM (highest dose often 76.9 µM), for the others: top-dose activity change, negative = inhibition, usual class: inhibitors. 200,000 compounds, 0.005% hits;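 further: potency means the concentration at half of the fitted maximal effect; plate controls were uninhibited enzyme wells for no effect and no-enzyme background for full effect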
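Fluorescence at Ex 365/Em 440 nm from 4-methylumbelliferone reported enzyme activity after 20 min at room temperature. Reactions used 4 nM enzyme and 400 uM substrate at pH 5.0; curves fitted with the Hill equation.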
N370S GC: inhibitors or activators of N370S glucocerebrosidase for Gaucher disease. P04062. N370S GC spleen homogenate, 4MU-glucoside fluorescence. Potency, µM (doses to about 59.4 µM), for the others: at the top dose activity change, negative = inhibition, most hits filed as inhibitors. 330,000 compounds, 0.092% hits. AID 2101;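 further: potency means the concentration at half of the fitted maximal effect; 0% = full enzyme activity and -100% = no enzyme basal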
The depositor's hits bear a star; ? = inconclusive; · = no result shown; ! = not confirmed by another sample; [ ] = dose if it differs, or a comment. The call rests on the fitted dose curve; in most records, active means well fitted curve in the direction sought with a large enough effect; inconclusive means small, poorly fitted or top-dose-only effect, or another doubt; inactive means no such curve, though single readings can be large; an effect the other way counts as inactive or inconclusive.

SMILES	aGlu spleen mod	GAA glycogen mod	aGal spleen mod	GLA inh pH 4.5	GAA inh	N370S GC
Cc1nnsc1C(=O)NNc1ccc(C(C)C)cc1	3%	-11%	4%	-1	-13%	-23%
CCOC(=O)c1ccccc1N1C(=O)CSC1=S	-6%	28µM*	12%	-7	0%	4%
C=CCc1c(C)nc(-c2ccccc2)nc1Nc1ccc(O)cc1	-5%	3%	-2%	-3	2%	14µM*
CC(C)c1nc(C(=O)N2CCc3c([nH]c4ccccc34)C2c2ccccn2)cs1 (stereo not drawn)	4%	-21%	-17%	-18	?	-28%
CC[C@H](C)[C@H](NC(=O)[C@H](CO)NC(=O)[C@H](CC(C)C)NC(=O)[C@@H]1CCCN1C(=O)[C@@H]1CCCN1C(=O)[C@H](CC(=O)O)NC(=O)[C@@H](N)CC(=O)O)C(=O)N[C@@H](CC(=O)O)C(=O)N[C@@H](CC(C)C)C(=O)N[C@H](C(=O)N[C@@H](Cc1ccccc1)C(=O)N[C@@H](Cc1cnc[nH]1)C(=O)N[C@@H](CC(C)C)C(=O)N[C@@H](CC(C)C)C(=O)N[C@@H](CCCNC(=N)N)C(=O)N[C@H](C(=O)N[C@@H](CC(C)C)C(=O)N[C@@H](CC(C)C)C(=O)N[C@@H](CCC(=O)O)C(=O)N[C@@H](CC(C)C)C(=O)N[C@@H](C)C(=O)N[C@@H](CCCNC(=N)N)C(=O)N[C@H](C(=O)N[C@@H](CCC(N)=O)C(=O)N[C@@H](CO)C(=O)N[C@@H](CCC(N)=O)C(=O)N[C@@H](CCCNC(=N)N)C(=O)N[C@@H](CCC(=O)O)C(=O)N[C@@H](CCCNC(=N)N)C(=O)N[C@@H](C)C(=O)N[C@@H](CCC(=O)O)C(=O)N[C@@H](CCC(N)=O)C(=O)N[C@@H](CC(N)=O)C(=O)N[C@@H](CCCNC(=N)N)C(=O)N[C@H](C(=O)N[C@H](C(=O)N[C@@H](Cc1ccccc1)C(=O)N[C@@H](CC(=O)O)C(=O)N[C@@H](CO)C(=O)N[C@H](C(N)=O)C(C)C)[C@@H](C)CC)[C@@H](C)CC)[C@@H](C)O)[C@@H](C)O)[C@@H](C)O	6%	·	6%	·	·	2%
O=C1c2c(O)cc(O)cc2O[C@H](c2ccc(O)c(O)c2)[C@H]1O	-11%	?	-12%	5	0%[15.4 µM]	-6%
COc1cc(C(=O)NNc2nc3cc4c(cc3s2)OCO4)cc(OC)c1OC	1%	25µM*	-2%	1	-5%[15.4 µM]	3%
COc1cc(/C=N/n2c(-c3ccccc3)n[nH]c2=S)cc(OC)c1O	-1%	?	5%	-2	·	-11%
Cc1ccc(N2CCN(C(=O)CCc3c(C)nc4ncnn4c3C)CC2)c(C)c1	·	18%[76.3 µM]	·	·	·	·
Fc1ccc(CNc2ccc(N3CCN(Cc4ccccc4)CC3)cc2)cc1	·	8.9µM*	·	·	·	-3%
O=C1Cc2cc(S(=O)(=O)N3CCN(c4ccc([N+](=O)[O-])cc4)CC3)ccc2N1	·	8.2µM*	·	·	·	·
CC(=O)n1c2ccccc2c2nc(NC(C)C)sc21	3%	-28%	-6%	-2	-5%	-13%
O=C(O)CC[C@@H](C(=O)O)N1C(=O)c2ccccc2C1=O	-12%	-1%	7.9µM*!	-1	·	10%
COc1cccc([C@@H]2Oc3ccc(Br)cc3C[C@H]2OC(=O)Nc2ccc(C)c(Br)c2)c1	4%	·	5%	-7	·	16%
Cc1cc(C(C#N)c2cccc(Cl)c2)n2ncnc2n1 (stereo not drawn)	-5%	?	3%	5	5%	-3%
O=C1CCc2cc(S(=O)(=O)N3CCN(c4cccc(C(F)(F)F)c4)CC3)ccc2N1	-3%	-5%	4%	-22	-4%	4%
COc1ccc(N2Nc3n[nH]c(N)c3N2)cc1	?	25µM*	-7%	-6	-11%	-24%
Cc1ccc(O)c(-c2cc3ccccc3[nH]2)c1	6%	32µM*	22%	?	?	19%
COc1ccc(-c2nc3ccccn3c2NCc2ccc3c(c2)OCO3)cc1	-12%	8.8µM*	1%	-1	-2%	-26%
CCOc1ccc(NC(=O)N(CCN2CCOCC2)Cc2ccc3c(c2)CCCN3CC)cc1	-14%	8.9µM*	17%	8	0%	0%
CCn1ccnc1CN(C)Cc1cn(-c2ccc(C)cc2)nc1-c1ccc(F)cc1	4%	-12%	10%	-18	-1%	6.3µM*
O=c1ccc2ccccc2[nH]1	4%	·	11%	·	·	-12%
CCOC(=O)c1c(NC(=O)c2nc(SC(C)C)ncc2Cl)sc2c1CCCC2	·	12%[76.3 µM]	·	·	·	·
CN(C)c1ccc2c(-c3ccccc3)c3ccc(=[N+](C)C)cc-3oc2c1	3%	·	11%	·	·	1%
Cc1cc(C)c(S(=O)(=O)/N=C2\C=CC(=O)C(Cl)=C2)c(C)c1	-2%	12µM*	-3%	0	?	-1%
SMILES	aGlu spleen mod	GAA glycogen mod	aGal spleen mod	GLA inh pH 4.5	GAA inh	N370S GC
Cc1cc(C(C#N)c2ccccc2)n2ncnc2n1 (stereo not drawn)	2%	25µM*	8%	2	?	1%
Oc1ccc(N2CCN(c3ncnc4sc5c(c34)CCC5)CC2)cc1	-4%	14µM*	17%	5	0%	-18%
COc1ccc(O[C@H]2C=C[C@@H](c3ccccc3)O[C@H]2COC(=O)CC/C(C)=N\O[C@@H](C)c2cc(-c3c(C)cc(C)cc3C)no2)cc1	4%[17.4 µM]	·	7%[17.5 µM]	·	·	1%[12.8 µM]
c1ccc(CCNc2nc(-c3ccncc3)nc3ccccc23)cc1	0%	-3%	-5%	-1	·	14µM*
CCOC(=O)c1c(NC(=O)c2cc(-c3ccc(OC)cc3)on2)sc(C)c1C	·	3%[76.3 µM]	·	·	·	·
NNC(=O)c1cc2sccc2s1	-2%	25µM*	-7%	-8	2%	7%
CCc1cccc(C)c1Nc1c(-c2ccc(N(C)C)cc2)nc2cnccn12	·	10µM*	·	·	·	·
CC(Sc1nc(NCc2ccccc2)nc(N(C)C)n1)C(=O)Nc1ccccc1 (stereo not drawn)	-7%	-1%	-5%	-5	-4%	-5%
CCOC(=O)c1c(NC(=O)COc2ccc(C)cc2C(C)(C)C)sc2c1CCC(C)C2 (stereo not drawn)	·	2%[76.3 µM]	·	·	·	·
CC(C)[C@@H](OCc1ccccc1)[C@H](C)/C=N\O[C@@H](C)c1cn([C@H](CO)Cc2ccccc2)nn1	-4%[17.4 µM]	·	16%[17.5 µM]	·	·	0%[12.8 µM]
Cc1ccc(Cn2cccc2C2=NC(C)(C)CO2)cc1	·	12%[76.3 µM]	·	·	·	·
N#Cc1ccc(N2CCN(S(=O)(=O)c3ccc4c(c3)CC(=O)N4)CC2)cc1	·	6.5µM*	·	·	·	·
CCCCC(C)/C=C(C)/C=C(\C)C(=O)NC1=CC(O)(/C=C/C=C/C=C/C(=O)NC2=C(O)CCC2=O)C2OC2C1=O (stereo not drawn)	-1%	·	-11%	·	·	-14%
CS(=O)(=O)c1ccc2c(c1)sc1nc(=O)c(/C=C3/C=CC(=O)C(O)=C3)c(N)n12	-12%	8.9µM*	-6%	-21	?	-14%
CC1=Nc2cccc3cccc(c23)N1	3%	14µM*	-3%	-1	-5%	-4%
COc1cc(O)c2c(c1)oc(=O)c1c3cc(O)c(O)cc3oc21	-10%	·	1%	·	·	-23%
C(=N\Nc1ccccn1)/c1c[nH]c2ccccc12	0%	35µM*	2%	-10	·	-9%
COc1ccc(C(=O)COC(=O)CN2CC(=O)Oc3ccccc32)cc1Br	-4%	3.1µM*	-3%	3	6%	-2%
